Results on 17 compounds are retold here after PubChem BioAssay (NCATS).

Test [1] can be described thus: qHTS profiling of the MIPE4 collection as inhibitors of Plasmodium falciparum (DD2) proliferation (Rep 2) (AID 743346; call rule not given here). Conditions: P. falciparum Dd2 in erythrocytes, SYBR Green DNA, 72 h; at 28.5 µM unless noted. The essentials: (§1)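 Erythrocytes infected with P. falciparum (0.3% parasitemia, 2.5% hematocrit) incubated with compounds 72 h at 37 C, 5% CO2. Lysis with saponin/Triton buffer containing SYBR Green I, overnight at room temperature in the dark; DNA fluorescence (485/535 nm) normalised to 0.29 uM artemisinin and DMSO.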
For orientation: In qHTS, concentration-response curves come from the screen itself.

Test [2] can be described thus: qHTS profiling of the MIPE4 collection as inhibitors of Plasmodium falciparum (HB3) proliferation (AID 743347; call rule not given here;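 also: plate controls were DMSO vehicle wells for no effect and artemisinin wells for full effect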). Conditions: P. falciparum HB3 in erythrocytes, SYBR Green DNA, 72 h; at 28.5 µM unless noted. The essentials: as §1
Test [3] can be described thus: High-throughput drug toxicity screening in the BPDCN cell line Gen2.2 (AID 1224824; call rule not given here;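 also: cells exposed to compounds for 48 h before reading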). The following applies: Gen2.2 BPDCN cells; at 45.8 µM (top of the series) unless noted. The essentials:
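Readout is ATP luminescence from Gen2.2 cells after two days of drug exposure in serum-containing medium at 37 °C. Values express percent activity, with vehicle defining full signal and 9.2 uM bortezomib defining zero.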

A short description of test [4]: High-throughput drug toxicity screening in the BPDCN cell line Cal-1 (AID 1224825; call rule not given here). Conditions: Cal-1 BPDCN cell viability, qHTS; at 45.8 µM (top of the series) unless noted. A digest of the protocol:
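Cal-1 cells, 500 per well in phenol-red-free RPMI with 10% FBS, exposed to compounds for 48 hours at 37C, 5% CO2. Viability read by CellTiter-Glo luminescence; percent activity normalized to DMSO (100%) and 9.2 uM bortezomib final (0%).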

Test [5] is described as follows: qHTS assay for measurement of the activity of small molecule inhibitors on Zika virus induced Caspase-3 activity in human iPSC derived neural progenitor cells (hNPCs) (AID 1224857). Also: % of control where 0% means no effect; nearly all actives have a fitted effect of over 65% in size. The essentials: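 Human iPSC-derived neural progenitor cells pretreated 1 hr with compounds, then infected with Zika virus (2 FFU/cell) for 6 hours at 37 C. Caspase-3/7 measured by Caspase-Glo luminescence; % inhibition calculated from induction scaled to uninfected (0%) and infected (100%) wells.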

The nature of test [6]: qHTS assay for measurement of the activity of small molecule inhibitors on Zika virus induced Caspase-3 activity in human astrocytoma cells (AID 1224859).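 Also: plate controls were ZIKV-infected untreated cells for no effect and uninfected cells for full effect.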 The essentials: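 SNB-19 astrocytoma cells, 250/well, pretreated 1 h with compounds, then Zika virus at 2 FFU/cell for 6 h at 37 C; Caspase-Glo 3/7 luminescence after 30 min; percent inhibition normalised to uninfected and infected controls.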

The nature of test [7]: qHTS Screen of the MIPE 4.0 Collection Against Ewings Sarcoma (RDES) (AID 1259252). Also: nearly all actives have a fitted effect of over 35% in size. Also: potency is read from the fitted curve at half-maximal effect. A digest of the protocol:
(§2)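 Viability screen: 48 h incubation at 37C, 95% humidity, 5% CO2 with serially titrated compound, followed by CellTiter-Glo readout.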

Test [8] in a line: qHTS Screen of the MIPE 4.0 Collection Against Ewings Sarcoma (TC71) (AID 1259253). Also: nearly all actives have a fitted effect of over 40% in size. Also: potency is read from the fitted curve at half-maximal effect. A digest of the protocol: as §2
The nature of test [9]: qHTS Screen of the MIPE 4.0 Collection Against Ewings Sarcoma (EW8) (AID 1259255). Also: nearly all actives have a fitted effect of over 35% in size. Also: potency is read from the fitted curve at half-maximal effect.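 As to viability: 100% = DMSO-treated cells and 0% = medium-only wells without cells.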 A digest of the protocol: as §2
Test [10] can be described thus: qHTS Screen of the MIPE 4.0 Collection Against Ewings Sarcoma (TC32) (AID 1259256). Also: nearly all actives have a fitted effect of over 45% in size. Also: potency is read from the fitted curve at half-maximal effect. A digest of the protocol:
as §2

Each structure is given as a SMILES string. Results filed as inconclusive are left out. Active and inactive are the calls of the source. Unless noted, calls follow the shape of the dose curve; as a rule, active = well fitted inhibition curve with a large enough effect; inconclusive = small, poorly fitted or top-dose-only effect; inactive = no such curve, though single readings can be large or run the other way.

On to `NC(=O)c1ncn([C@@H]2O[C@H](CO)[C@@H](O)[C@@H]2O)c1O`, for which the parasite growth, % of control (lower = inhibition) in [1] worked out at 102%. The compound also had a growth, % of control in test [2] of 71.4%. In addition, the cell viability, % of control (lower = more cytotoxic) in test [3] is 113%. For the same compound, the viability (% of control) in test [4] turned out to be 102%. The Potency result in test [5], in test [6], in test [7], in test [8], in test [9] and in [10] was “inactive” in each case.
For `CCCCCCCCCCCC(CC1OC(=O)C1CCCCCC)OC(=O)C(CC(C)C)NC=O` (configuration not stated), the parasite growth, % of control (lower = inhibition) in test [1] was 17%. The growth, % of control in test [2] stood at 3.37%. Besides, in [3], the cell viability, % of control (lower = more cytotoxic) came to 82.8%. In test [4], the viability (% of control) stood at 89.4%. Besides, the Potency entry in test [5], in [6], in test [7], in [8], in test [9] and in test [10] was “inactive” throughout.
With `Nc1ccn(C2CO[C@H](CO)O2)c(=O)n1` (some centres not stated), the parasite growth, % of control (lower = inhibition) in test [1] was determined as 89.7%. This compound also yielded a growth, % of control in [2] of 75.5%. Besides, the cell viability, % of control (lower = more cytotoxic) in [3] was 203%. Also, the viability (% of control) in [4] was found to be 99.2%. The Potency entry in test [5], in [6], in test [7], in test [8], in test [9] and in test [10] was “inactive” throughout.
On to `CNC(=O)c1cccc(-c2ccc3c(N4CCOC[C@H]4C)nc(N4CCOC[C@H]4C)nc3n2)c1`, for which the parasite growth, % of control (lower = inhibition) in test [1] amounted to 9.01%. The compound also came in with a growth, % of control in test [2] of 5.12%. The cell viability, % of control (lower = more cytotoxic) in test [3] was found to be 20.8%. The viability (% of control) in test [4] turned out to be 20.9%. Besides, the Potency result in [5] and in test [6] was “inactive” each time. The Potency in [7] is 83.3 nM (active); in test [8] it was 66.2 nM (active); in [9], 93.5 nM (active); in [10], 59 nM (active).
Consider `C=C(C)[C@@H]1CC[C@]2(C(=O)O)CC[C@]3(C)[C@H](CC[C@@H]4[C@@]5(C)CC[C@H](O)C(C)(C)[C@@H]5CC[C@]43C)[C@@H]12`, for which, in test [3], the cell viability, % of control (lower = more cytotoxic) was determined as 61.6%. Besides, in [4], the viability (% of control) was 85.4%. Also, the Potency result in test [5], in test [6], in test [7], in [8], in [9] and in test [10] was “inactive” each time.
Consider `COC1=C2C[C@@H](C)C[C@H](OC)[C@@H](O)[C@@H](C)C=C(C)[C@H](OC(N)=O)[C@@H](OC)C=CC=C(C)C(=O)NC(=CC1=O)C2=O`, for which the parasite growth, % of control (lower = inhibition) in [1] is 11.9%. Further, the growth, % of control in test [2] worked out at 3.98%. Besides, the cell viability, % of control (lower = more cytotoxic) in [3] was 3.44%. For the same compound, in [4], the viability (% of control) stood at 4.06%. Also, the Potency result in test [5] and in test [6] was “inactive” in each case. Further, the Potency in test [7] is 590 nM (active); in test [8] it was 590 nM (active); in [9], 372 nM (active); in [10] it was 296 nM (active).
For `CCN(CC)CCNC(=O)c1c(C)[nH]c(C=C2C(=O)Nc3ccc(F)cc32)c1C`, in test [1], the parasite growth, % of control (lower = inhibition) worked out at 16% [at 57.5 µM]. The growth, % of control in [2] was found to be 5.65% [at 57.5 µM]. Also, the cell viability, % of control (lower = more cytotoxic) in test [3] worked out at 7.6% [at 92.2 µM]. Besides, the viability (% of control) in test [4] was found to be 4.58% [at 92.2 µM]. Besides, the Potency entry in test [5] and in [6] was “inactive” in each case. In addition, the Potency in test [7] was 9590 nM (active); in test [8], 13600 nM (active); in [9], 4290 nM (active); in [10] it was 10800 nM (active).
As for `N=c1ccn2c(n1)O[C@H]1[C@@H](O)[C@@H](CO)O[C@H]12`, the parasite growth, % of control (lower = inhibition) in [1] came to 83.2%. The compound further showed a growth, % of control in test [2] of 73.8%. For the same compound, in test [3], the cell viability, % of control (lower = more cytotoxic) worked out at 70.9%. Also, the viability (% of control) in test [4] amounted to 11.2%. The Potency result in test [5] and in test [6] was “inactive” throughout. For the same compound, the Potency is 332 nM (active) in test [7], 662 nM (active) in [8], 1050 nM (active) in test [9] and 372 nM (active) in test [10].
As to `COC(=O)C=CC(=O)OC`, the parasite growth, % of control (lower = inhibition) in [1] is 71.3%. For the same compound, the growth, % of control in test [2] came to 96.5%. Besides, the cell viability, % of control (lower = more cytotoxic) in [3] was 35.4%. The viability (% of control) in test [4] was 101%. Moreover, the Potency entry in test [5] and in [6] was “inactive” each time. The Potency in test [7] is 8330 nM (active); in [8], 18700 nM (active); in [9], 26400 nM (active); in [10], 14800 nM (active).
As to `C=C1C[C@@]2(O)O[C@@]3(C[C@H]2C(C)C)[C@H](C)CC[C@H]13`, the cell viability, % of control (lower = more cytotoxic) in [3] came to 67.8%. Also, the viability (% of control) in test [4] stood at 101%. The Potency entry in [5], in test [6], in test [7], in [8], in test [9] and in test [10] was “inactive” in each case.
For the compound `Oc1cc(-c2nc(-c3ccccc3)[nH]c2-c2ccncc2)ccc1Cl`, the parasite growth, % of control (lower = inhibition) in test [1] is 8.42%. The growth, % of control in [2] is 3.61%. In addition, in test [3], the cell viability, % of control (lower = more cytotoxic) turned out to be 3.91%. Further, the viability (% of control) in [4] turned out to be 5.51%. Further, the Potency result in [5] and in test [6] was “inactive” in each case. For the same compound, the Potency in test [7] is 18700 nM (active); in test [8], 26400 nM (active); in test [9] it was 23500 nM (active); in test [10] it was 18700 nM (active).
`Nc1ccn(C[C@@H](CO)OCP(=O)(O)O)c(=O)n1`: the cell viability, % of control (lower = more cytotoxic) in [3] was 138% [at 23.2 µM]. Moreover, the viability (% of control) in test [4] is 98.1% [at 23.2 µM]. The Potency entry in test [5], in [6], in test [7], in test [8], in [9] and in [10] was “inactive” in each case.
`N[C@H]1CN(c2c(F)cc3c(=O)c(C(=O)O)cn(C4C[C@@H]4F)c3c2Cl)CC12CC2` (some centres not stated): the parasite growth, % of control (lower = inhibition) in [1] amounted to 27.8%. For the same compound, the growth, % of control in test [2] is 10%. The cell viability, % of control (lower = more cytotoxic) in test [3] was 92.2%. For the same compound, the viability (% of control) in test [4] was 92.9%. Besides, the Potency entry in test [5], in [6], in [7], in test [8] and in test [9] was “inactive” in each case. The Potency in [10] was 3.3 nM (active).
`CCNC(=O)Nc1ccc(-c2nc3c(c(N4CCOC[C@H]4C)n2)CCN(C2COC2)C3)cc1`: in test [1], the parasite growth, % of control (lower = inhibition) came to 49%. In addition, the growth, % of control in test [2] amounted to 71.6%. Moreover, the cell viability, % of control (lower = more cytotoxic) in test [3] amounted to 5.52%. The viability (% of control) in test [4] turned out to be 19.9%. The Potency result in [5] and in test [6] was “inactive” in each case. Moreover, the Potency in [7] is 1050 nM (active); in test [8] it was 935 nM (active); in [9], 1050 nM (active); in [10] it was 935 nM (active).
Regarding `O=C(O)C(=O)Nc1cccc(C2=NN=N[N]2)c1`, in [3], the cell viability, % of control (lower = more cytotoxic) turned out to be 222%. For the same compound, in [4], the viability (% of control) stood at 113%. Moreover, the Potency entry in test [5], in [6], in test [7], in test [8], in test [9] and in test [10] was “inactive” each time.
For the compound `O=C(O)c1ccc(Nc2ncc3c(n2)-c2ccc(Cl)cc2C(c2c(F)cccc2F)=NC3)cc1`, the parasite growth, % of control (lower = inhibition) in test [1] turned out to be 44%. Further, the growth, % of control in test [2] was found to be 52.9%. The cell viability, % of control (lower = more cytotoxic) in [3] came out at 41.7%. In addition, the viability (% of control) in [4] stood at 18.2%. The Potency result in [5] and in test [6] was “inactive” throughout. For the same compound, the Potency in [7] is 1050 nM (active); in [8], 833 nM (active); in test [9], 296 nM (active); in test [10], 590 nM (active).
`COc1cc(C(C)C)c(Oc2cnc(NC(CO)CO)nc2N)cc1I`: in test [1], the parasite growth, % of control (lower = inhibition) stood at 60.9%. Further, the growth, % of control in test [2] came to 97.9%. Besides, in [3], the cell viability, % of control (lower = more cytotoxic) turned out to be 294%. Further, the viability (% of control) in [4] came out at 1.88%. Moreover, the Potency result in test [5] and in [6] was “inactive” in each case. Besides, the Potency in [7] was 935 nM (active); in test [8], 1050 nM (active); in test [9], 7430 nM (active); in [10] it was 1480 nM (active).
